This is an account of results in PubChem BioAssay AID463173 (ICCB-Longwood Screening Facility, Harvard Medical School, 2010).

SMILES strings stand for the structures. Among all 52,000 compounds or so, about 4,300 (8.3%) were called active. This is one part of a sample in which actives are shown more often than they occur. A number with no mark means an inactive call. Rule as the data show it: active = survival mostly below about 52% (no sharp cut-off); inactive = mostly above about 56%.

This experiment relates to DeltatarO mutant. The experiment can be described thus: S. aureus survival, RN4220 and DeltatarO strains – OD600, teichoic acid synthesis inhibitors, primary screen (AID 463173). Conditions: S. aureus RN4220 wild type/DeltatarO growth, OD600, 18 h, active compounds read low, screened at 18.75 µg/mL (by protocol).
Turning to `COc1ccccc1N1CCN(c2nc(-c3ccc(C)cc3)nc3ccccc23)CC1`, the survival is 83%.
As to `Cc1ccccc1NS(=O)(=O)c1ccc2c(c1)NC(=O)CCS2`, the survival was 64%.
The same measure for `CCc1ccc(N(CC)C(=O)c2ccc3c(=O)n4c(nc3c2)CCCCC4)cc1`: 86%.
Turning to `O=C(Nc1cccnc1)Nc1c[nH]c2c(Cl)cccc2c1=O`, the survival was 89%.
The same measure for `Cc1c(Cl)cccc1NC(=O)Cn1cnc2nc3c(cc2c1=O)CCCC3`: 126%; for `N#Cc1c(C(F)(F)F)cc(=O)n2c1[nH]c1ccccc12`: 37% (active).
Turning to `COc1ccc(CNC(=O)CN2C(=O)CSc3ccc(S(=O)(=O)N4CCOCC4)cc32)c(OC)c1`, the survival was 91%.
The same measure for `CC(C)CN1CCc2nc(N3CCN(c4ncccn4)CC3)ncc2C1`: 72%.
In the case of `CCN(C(=O)CSc1nc2ccccc2nc1Cc1cccc(OC)c1)c1cccc(C)c1`, the survival is 0% (active).
As to `CCn1c(COc2ccc(Cl)cc2Cl)nc2ccccc21`, the survival is 57%.
The same measure for `Cc1ccccc1CNCCSc1nnnn1C`: 84%; for `CCOc1ccc(Cn2nnc3c(=O)[nH]c(C4CCN(C(=O)c5ccccc5)CC4)nc32)cc1`: 4% (active).
The same measure for `CC(=O)c1ccc(NS(=O)(=O)c2cccc(S(=O)(=O)c3ccc(Cl)cc3)c2)cc1`: 124%; for `CN(C)S(=O)(=O)N(CC(=O)NCCSCc1cccc(Cl)c1)c1ccccc1`: 57%; for `CCOc1ccc(NC(=O)c2ncn(-c3ccccc3)n2)cc1`: 83%.
With `COc1cc(Nc2ncnc3onc(-c4ccc(Cl)cc4)c23)cc(OC)c1` the figure was 94%; with `COc1ccccc1-c1cc(C(F)(F)F)nc(S(=O)(=O)CCCC(=O)Nc2cc(OC)c(OC)c(OC)c2)n1`, 134%.
Consider `Cc1ccccc1Nc1sc(C(=O)c2ccccc2)c(N)c1C(=O)NCc1ccc(Cl)cc1`, for which the survival was 100%.
The same measure for `COc1cc(C2c3c(oc4ccc(F)cc4c3=O)C(=O)N2c2nc(C)c(C)s2)cc(OC)c1OC` (centres undefined): 157%.
With `O=S(=O)(c1ccccc1)c1nc(-c2cccc(Cl)c2)oc1N1CCOCC1` the figure was 57%; with `Cc1ccccc1CN1C(=O)c2ccccc2Sc2ccc(C(=O)NCc3cccs3)cc21`, 93%.
`CCOc1ccc(C2=NC(c3cccs3)=Nc3ccc(C(C)C)cc3N2)cc1`: the survival was 58%.
With `CCOC(=O)c1ccc2c(c1)[C@@H]1C=CC[C@@H]1[C@H](c1cccc(OC)c1OC)N2` the figure was -10% (active).
The same measure for `Cc1ccc2oc(-c3ccc(Cl)c(NC(=O)c4cc5ccccc5o4)c3)nc2c1`: 39% (active); for `O=C(c1cccs1)N(Cc1nc2sc3c(c2c(=O)[nH]1)CCCC3)C1CCCC1`: 45% (active); for `Cc1nc(SCC(=O)Nc2nsc(-c3ccc(C(C)(C)C)cc3)n2)c2c3c(sc2n1)CCCC3`: 78%.
With `CCOC(=O)c1c(NC(=O)c2ccc(C)c(C)c2)sc2c1CCCCC2` the figure was 2% (active); with `Cc1ccc(C(=O)Nc2nnc(S(=O)(=O)N3CCOCC3)s2)cc1`, 68%; with `CCN(CC)CCNC(=O)c1c(C)oc2ncn(C)c(=O)c12`, 91%.
Regarding `FC(F)(F)c1cccc(C(c2nnnn2Cc2ccccc2)N(Cc2ccco2)CC2CCCO2)c1` (centres undefined), the survival is 105%.
With `Cc1nn(-c2ccccc2)c(-n2cccc2)c1C(=O)N1CCN(c2ccccc2)CC1` the figure was 83%; with `CCC(C(=O)Nc1cccc(C#N)c1)n1c(=O)c(-c2ccccc2NC(C)=O)nc2ccccc21` (centres undefined), 100%; with `CCOc1ccc(-c2nnc(Nc3ccc(S(N)(=O)=O)cc3)c3ccccc23)cc1`, 56%.
With `Cc1ccc(CN2C(=O)SC(Nc3ccccc3)C2=O)cc1` (centres undefined) the figure was 40% (active).
The same measure for `CCOC(=O)c1cccc(NC(=O)Cn2c(CC(=O)N3CCCC3)nc3ccccc32)c1`: 83%.
For the compound `COc1cc2cc(C)c(SCC(=O)N3CCN(C(=O)c4ccco4)CC3)nc2cc1OC`, the survival is 73%.
With `O=c1c2ccccc2nc(-c2ccc(Cl)cc2)n1CCCOc1ccccc1F` the figure was 57%; with `Cc1cc(C)n(CC(C)O)c(=O)c1C#N` (centres undefined), 108%.
Take `Cc1cc(C)c(OCCOCCn2c(-c3ccc(Cl)cc3)nc3ccccc3c2=O)c(C)c1`: the survival was 43% (active).
In the case of `Cc1cccc(C(=O)Nc2ccc(OCc3cc(=O)n4ccc(C)cc4n3)cc2)c1`, the survival is 81%.
`CCc1ccccc1NC(=O)Nc1nnc(N(C)Cc2ccccc2)s1`: the survival was 60%.
With `Cn1cc(C(=O)N2CCN(c3cccc(Cl)c3)CC2)c(=O)c2cc(S(=O)(=O)N3CCCC3)ccc21` the figure was 128%; with `Oc1ccc(Nc2ncnc3ccccc23)cc1`, 77%; with `Cc1ccc2c(c1)N(C(=O)CCC(=O)Nc1ccc(F)cc1F)CC(C)O2` (centres undefined), 56%.
The same measure for `CN(Cc1ccccc1)C(=O)c1cc(-c2cccc(Cl)c2)on1`: -15% (active).
With `CCOC(=O)N1CCc2c(sc(NCc3sccc3C)c2C(=O)Nc2ccccc2OCC)C1` the figure was 94%; with `Cc1ccc(-c2nnn(CC(=O)N(CC(=O)NCC3CCCO3)C3CCN(Cc4ccccc4)CC3)n2)o1` (centres undefined), 83%.
With `CCN(CC)c1ccc(-c2nc(-c3ccccn3)no2)cc1[N+](=O)[O-]`, the survival was 41% (active).
With `COc1cccc(Nc2sc(C(=O)c3ccc(F)cc3)c(N)c2C(=O)NCc2ccc(Cl)cc2)c1` the figure was 8% (active); with `Cc1cccc2c(=O)c(N)c[nH]c12`, 105%.
Consider `COc1ccc(OC(=O)c2nc(SCc3ccc(C)cc3)ncc2Cl)cc1`, for which the survival was 57%.
With `O=C(c1ccco1)n1nc(-c2ccccc2)nc1NCc1ccc(F)cc1` the figure was 65%; with `O=C(c1ccc2c(c1)N(Cc1ccc(F)cc1)C(=O)c1ccccc1S2(=O)=O)N1CCN(Cc2ccccc2)CC1`, 72%; with `CCc1ccc(CNC(=O)CSc2cc(=O)n(C)c3ccc(Cl)cc23)cc1`, 31% (active).
Regarding `Cc1cccc(NC(=O)CSc2cn(CC(=O)N3CCOCC3)c3ccccc23)c1C`, the survival was 64%.
With `CCc1ccccc1N1CC(c2nc3ccccc3n2Cc2cccc(C)c2)CC1=O` (centres undefined) the figure was 66%; with `Cc1ccc(CSCCC(=O)NCc2ccc(F)cc2Cl)cc1`, 118%; with `Fc1ccc(Cc2cn3cc(-c4ccccc4)nc3s2)cc1`, 51% (active).
The same measure for `Cc1oc(-c2ccc(Cl)cc2)nc1CS(=O)CC(=O)N1CCN(c2cccc(C(F)(F)F)c2)CC1` (centres undefined): 99%.
With `NS(=O)(=O)c1ccc(NC(=O)c2csnn2)cc1` the figure was 80%; with `Cc1cc(C)cc(OCCSc2nc(-c3cccs3)nc3cc(=O)[nH]n23)c1`, 67%; with `CCOc1ccc(CCNCc2c(C(=O)O)c(C)n(Cc3ccccc3F)c2C)cc1`, 82%.
Turning to `CCOc1ccc(OCC)c(-n2cnnn2)c1`, the survival is 71%.
Consider `COc1ccc(-c2onc(C)c2C)cc1S(=O)(=O)NCc1ccco1`, for which the survival is 67%.
With `CCCCS(=O)(=O)CC(O)CSc1nc(-c2ccc(C)cc2)cc(-c2ccccc2)c1C#N` (centres undefined) the figure was 68%; with `COC(=O)Nc1ccc(S(=O)(=O)N2CCCCC2)cc1`, 107%.
The same measure for `Cc1cccc(C(=O)NC2=NC(c3ccc(Cl)cc3)CC(=O)N2)c1` (centres undefined): 88%; for `COc1ccc(OCCn2c(NC(=O)c3ccc(OC)cc3)nc3ccccc32)cc1`: -2% (active); for `Cc1ccc(S(=O)(=O)N(Cc2nc(-c3cccc(C)c3)no2)C2CCCCC2)cc1`: 46% (active).
The same measure for `COc1ccc(N2CCN(C(=O)CSc3nnc4c(C)cc5cc6c(cc5n34)OCCO6)CC2)cc1`: 86%; for `COc1ccc(CC(=O)Nc2ccc3nc(Nc4cccc(Cl)c4)cc(C)c3c2)cc1`: 98%; for `COC(=O)c1ccccc1NC(=S)N(Cc1ccco1)Cc1cc2cc(C)ccc2[nH]c1=O`: 94%.
On to `CCOc1ccc(-c2ncccc2O)cc1`, for which the survival is 105%.
Consider `CC(C)Sc1nc2sc3c(c2c(=O)n1-c1ccccc1)CCCC3`, for which the survival was -3% (active).
The same measure for `CCc1ccc(S(=O)(=O)Nc2cc3c(C(=O)OCc4ccccc4)c(C)oc3c3ccccc23)cc1`: 60%; for `Cc1cc(C)cc(NC(=O)Cc2csc(C)n2)c1`: 39% (active).
For the compound `COc1cc(OC)c(NC(=O)CCNS(=O)(=O)c2ccc3c(c2)oc(=O)n3C)cc1Cl`, the survival was 83%.
With `O=C(c1ccc2c(c1)N(Cc1ccccc1F)C(=O)c1ccccc1S2(=O)=O)N1CCCCCC1` the figure was 73%.
The same measure for `CC(=O)c1cccc(NC(=O)CCn2nc(C)c(S(=O)(=O)N3CCCCC3)c2C)c1`: 134%; for `CCOc1nc(NCCO)nc(NCCC2=CCCCC2)n1`: 67%; for `N#CC1=C(N)Oc2c(c(=O)oc3ccccc23)C12C(=O)Nc1ccccc12` (centres undefined): 102%.
With `Cc1csc2nc(COC(=O)c3cccc(NC(=O)COc4ccc(Cl)cc4)c3)cc(=O)n12`, the survival is 94%.
For `Cc1ccc(S(=O)(=O)CCC(=O)Nc2ccc(Br)cc2C)cc1`, the survival was 85%.
With `Cc1cc2c(cc1S(=O)(=O)CCC(=O)N1CCC(C)CC1)OCC(=O)N2` the figure was 102%; with `CCOc1ccc(N(C(=O)Cn2nnc3ccccc32)C(C(=O)NCc2ccccc2)c2ccc(OC)cc2)cc1` (centres undefined), 52%; with `O=C(CN1C(=O)CSc2ccc(S(=O)(=O)N3CCCC3)cc21)NCc1ccccc1Cl`, 87%.
Regarding `O=C(O)c1ccc(CN2CCCCC2)cc1`, the survival was 79%.
Turning to `O=C(NC12CCC(O)C(SC1)C2O)c1ccccc1` (centres undefined), the survival was 109%.
With `CC(=O)N1CCCc2cc(S(=O)(=O)N3CCCC(C(=O)NCc4ccccc4Cl)C3)ccc21` (centres undefined) the figure was 95%.
